Assay outcomes from PubChem.
CYP2C9 inh: blockers of cytochrome P450 2C9 activity – biochemical, luminescence, ADME assay, primary screen; CYP2C9 Supersomes, luciferin-H conversion; inhibition, % at 5 µM; 96,000 compounds, 20% hits;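 active = blocking of liver enzyme CYP2C9 beyond about 50% at 5 µM, limit read from the data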
CYP2C19 inh: blockers of cytochrome P450 2C19 activity – biochemical, luminescence, ADME assay, primary screen; P33261; CYP2C19 Supersomes, luciferin-H EGE luminescence, 30 min; 96,000 compounds, 21% hits; AID 778, 2007; inhibition, % at 5 µM;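 active = CYP2C19 inhibition above a set limit at 5 µM in the primary screen, cut at about 50% in these data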;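 note: plate controls were negative control wells for no effect and 2.5 mM tranylcypromine positive control for full effect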
Target sequence (P33261 whole entry, looked up): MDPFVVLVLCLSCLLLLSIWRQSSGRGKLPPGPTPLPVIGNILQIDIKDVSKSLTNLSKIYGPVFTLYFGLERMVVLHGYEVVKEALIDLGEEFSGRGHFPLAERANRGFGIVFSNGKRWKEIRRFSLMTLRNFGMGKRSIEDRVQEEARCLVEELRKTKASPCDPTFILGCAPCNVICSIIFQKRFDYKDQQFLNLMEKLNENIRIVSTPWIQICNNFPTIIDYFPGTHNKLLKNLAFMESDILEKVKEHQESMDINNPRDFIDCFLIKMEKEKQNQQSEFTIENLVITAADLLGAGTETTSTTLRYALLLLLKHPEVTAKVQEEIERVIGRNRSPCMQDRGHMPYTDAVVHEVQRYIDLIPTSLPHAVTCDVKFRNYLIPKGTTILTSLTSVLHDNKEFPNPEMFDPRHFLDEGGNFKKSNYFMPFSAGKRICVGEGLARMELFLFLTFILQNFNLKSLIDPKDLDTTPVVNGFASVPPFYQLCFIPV
Cav3 T inh: Cav3.2 calcium influx blockers – cell-based, Fluo-4 calcium fluorescence, FDSS, MLSMR library, primary screen | Cav3.2-expressing cells; hits give low values | B-score at 10 µM | 100,000 compounds, 4% hits | AID 449739, 2010;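 active = single-dose well whose peak fluorescence ratio is a statistical outlier from its plate by either plate-standardised score or position-corrected B-score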
CYP2C9 act: human CYP2C9 activators, primary screen, biochemical, luminescence. AID 1024, 2008. 96,000 compounds, 1.4% hits. recombinant CYP2C9, luciferin-H conversion; hits give high values; factor 1 = untreated enzyme, 0 = blocked. activation factor at 5 µM;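 active = activation factor of 2 or more for CYP2C9 at a 5 µM dose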;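 note: 0 = sulfaphenazole-blocked wells and 1 = vehicle-only wells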
CYP2C19 activ: human CYP2C19 activators, primary screen, biochemical, luminescence; activation factor at 5 µM; Cytochrome P450 2C19 (Homo sapiens), P33261; 96,000 tested, under 10 active; recombinant CYP2C19, luciferin-H EGE luminescence; hits give high values; 0 = fully inhibited enzyme, 1 = untreated enzyme;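 active = activation factor of at least 2 at 5 µM in the primary screen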;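 note: 0 = wells with 2.5 mM tranylcypromine and 1 = vehicle-only wells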
* = called active by the depositor; nt = no result given. Hits are enriched below; roughly 27% of the tested compounds scored in any of these assays.

SMILES	CYP2C9 inh	CYP2C19 inh	Cav3 T inh	CYP2C9 act	CYP2C19 activ
CCc1[nH]nc2c1C(C(C)C)C(C#N)=C(N)O2 (stereo not drawn)	32.1	74.9*	0.216	0.7	0.3
CC1(OC(=O)CCc2ccccc2)C(=O)C=C2C=C(c3ccc(C#N)cc3)N(C3CCCC3)C=C2C1=O (stereo not drawn)	nt	nt	0.047	nt	nt
N#C/C(=C/c1ccc(Sc2nc3ccccc3[nH]2)o1)c1cccc(Br)c1	97.0*	96.4*	-2.11	0	0
CCN(CC)S(=O)(=O)c1cc([N+](=O)[O-])ccc1NNC(=O)Nc1ccc(Cl)c(Cl)c1	74.2*	12.5	-3.67	0.3	0.9
CCc1cc(/C(Cc2ccccn2)=N\O)c(O)cc1O	62.3*	46.3	-1.52	0.4	0.5
Cc1nc(SCC(C)C)[nH]c(=O)c1Cc1ccccc1	-7.2	58.6*	-0.773	1.1	0.4
O=C(NCCCn1ccnc1)c1cccc(S(=O)(=O)Nc2ccccc2F)c1	100.4*	61.2*	1.8	0	0.4
O=C(CSc1nnc(-c2cnccn2)n1Cc1ccco1)c1ccc2ccccc2c1	53.6*	3.8	nt	0.5	1
COc1ccc(Br)cc1C1SCCN1S(C)(=O)=O (stereo not drawn)	2.7	49.7	-0.038	1	0.5
Cc1cccc(C(=O)Nc2sc(C)c(-c3ccccc3)c2C#N)c1	19.0	38.5	-2.04	0.8	0.6
CCOC(=O)CSc1nc(C(C)(C)C)cc(C(F)(F)F)c1C#N	49.0	-12.2	0.13	0.5	1.1
COc1ccc(Cl)cc1C(=O)NNC(=S)NC(=O)c1cc(-c2ccc(Cl)cc2)nc2ccccc12	nt	nt	-6.57*	nt	nt
O=C(CSc1nc2ccccc2c(=O)n1Cc1ccco1)c1ccc(F)cc1	51.5*	8.2	-1.28	0.5	0.9
CCOC(=O)CNC(=O)C(CO)NC(=O)OCc1ccccc1 (stereo not drawn)	-4.2	6.9	0.737	1	0.9
CCOC(=O)Cc1csc(/C(=N/O)C(N)=O)n1	39.1	45.8	-1.07	0.6	0.5
CC(C)(C)SCCNC(=O)CSCc1ccc([N+](=O)[O-])cc1	23.5	-1.2	-0.256	0.8	1
O=C(c1cc2n(n1)C(C(F)(F)F)CC(c1ccco1)N2)N1CCN(c2ccccn2)CC1 (stereo not drawn)	36.7	-8.0	-1.01	0.6	1.1
Cc1onc(-c2ccccc2)c1C(=O)NCc1ccco1	1.8	-1.6	-0.00764	1	1
COCCCn1c(SCC(=O)N2CC(=O)Nc3ccccc32)nnc1-c1ccoc1C	14.3	4.6	-0.224	0.9	1
Cc1cc2cc(CN(CCN3CCOCC3)C(=O)Nc3ccccc3F)c(=O)[nH]c2cc1C	11.8	16.0	0.414	0.9	0.8
Cc1nc(N2C(=O)C(=O)/C(=C(/O)c3ccccc3)C2c2ccco2)sc1C (stereo not drawn)	60.6*	53.1*	-2.98	0.4	0.5
CCCOc1ccccc1Nc1nnc(C)c(=O)[nH]1	-9.1	-6.2	0.295	1.1	1.1
CC(C)CC(=O)O/N=C1\C(=O)N(Cc2ccc(Cl)cc2)c2ccc([N+](=O)[O-])cc21	58.0*	64.7*	-0.928	0.4	0.4
COc1cc(NC(=O)CN(C)S(=O)(=O)c2ccc3c(c2)CCC(=O)N3)cc(OC)c1	61.6*	28.4	-0.418	0.4	0.7
CSCCC(NC=C1C(=O)OC(C)(C)OC1=O)C(=O)O (stereo not drawn)	11.2	0.3	-0.681	0.9	1
SMILES	CYP2C9 inh	CYP2C19 inh	Cav3 T inh	CYP2C9 act	CYP2C19 activ
Cc1cc(NC(=O)CS(=O)(=O)c2cn(Cc3cccc(F)c3)c3ccccc23)no1	71.5*	57.3*	nt	0.3	0.4
Cc1nc(N2CCN(Cc3ccccc3)CC2)nc2c1C(=O)CC(C)C2 (stereo not drawn)	76.8*	60.6*	0.566	0.2	0.4
Cc1ccc(C2CC2C(=O)NNC(=S)Nc2ccc(Cl)cc2)cc1 (stereo not drawn)	nt	nt	-10.1*	nt	nt
CC1CCC(N2CCN(c3ncccn3)CC2)C1 (stereo not drawn)	3.3	46.0	-1.23	1	0.5
CC1CCN(C(=O)COc2ccccc2F)CC1	-2.3	24.7	-0.0173	1	0.8
O=C(NC(NCCCN1CCOCC1)(C(F)(F)F)C(F)(F)F)C1CCCCC1	1.6	7.2	0.058	1	0.9
OC(COc1ccc2ccccc2c1)CN1CCN(c2ccc(F)cc2)CC1 (stereo not drawn)	-1.9	51.2*	-0.567	1	0.5
O=C(c1ccco1)N1CCN(C(c2ccccc2)c2nnnn2C2CCCC2)CC1 (stereo not drawn)	nt	nt	1.66	nt	nt
CCC(CC)C1C(C#N)=C(N)Oc2n[nH]c(C)c21 (stereo not drawn)	57.1*	82.2*	-0.228	0.4	0.2
O=C(CN1CCSCC1)N1CCc2[nH]c3ccc(Br)cc3c2C1	81.1*	92.8*	-0.822	0.2	0.1
COC(=O)c1ccccc1NC(=O)Cn1cnc2cc(C)c(C)cc21	16.5	42.3	-0.0259	0.8	0.6
CN1C=CC=C/C1=C(\C#N)c1nc2ccccc2[nH]1	-6.5	-1.2	-0.362	1.1	1
Cc1ccc(NC(=S)NCc2cccnc2)cc1	14.2	69.9*	0.2	0.9	0.3
C=C1CCN([C@H](C(=O)NCc2ccccc2)C(C)C)S(=O)(=O)c2ccccc21	nt	nt	1.17	nt	nt
O=C(NC1CC1)C1=C[C@@H](c2ccc3c(c2)OCO3)C[C@@H](OCCCCO)O1	nt	nt	0.461	nt	nt
COc1cccc(OCC(O)CN2CCOCC2)c1 (stereo not drawn)	-13.4	-11.1	0.336	1.1	1.1
Cc1cc(C)cc(N2C(=O)CSC2c2cccs2)c1 (stereo not drawn)	-17.1	57.6*	-1.07	1.2	0.4
COc1cc2c(=O)nc3n(c2cc1OC)C(c1ccccc1)N=C(N)N3 (stereo not drawn)	-7.8	36.7	nt	1.1	0.6
COC(=O)c1c(C)oc2ccc(N(C(=O)c3ccncc3)S(=O)(=O)c3ccccc3)cc12	76.9*	91.2*	-4.05*	0.2	0.1
O=C(c1cccc2c1-c1ccccc1/C2=N/O)N1CCCCC1	49.5	50.7*	-2.34	0.5	0.5
CCOC(=O)CN(C(=O)CSc1nnc2c(n1)[nH]c1c(C)cc(C)cc12)c1ccccc1	3.8	8.2	0.837	1	0.9
COC(=O)C1=C(C(=O)OC)[C@@H]2Nc3ccccc3[C@@]23C[C@@H](C(=O)OC)N(C(=O)NC2CCCCC2)C3=N1	nt	nt	-1.98	nt	nt
C/C(=C\C(=O)OCCCCCCCCC(=O)O)C[C@@H]1OC[C@H](C[C@@H]2O[C@H]2[C@@H](C)[C@H](C)O)[C@@H](O)[C@H]1O	nt	nt	0.486	nt	nt
O=C(O)c1ccc(Sc2nnnn2-c2ccccc2)c([N+](=O)[O-])c1	9.5	-0.9	-0.0274	0.9	1
CCc1nc(OCc2ccccc2)c2sc3nc4c(cc3c2n1)COC(C)(C)C4	-1.1	3.0	-0.211	1	1
Cc1cccc(S(=O)(=O)NCCC(=O)OC(C)C(=O)NC(=O)NC2CCCCC2)c1 (stereo not drawn)	56.3*	13.9	-7.8*	0.4	0.9
COc1ccc(NC2CC(=O)N(c3ccccc3)C2=O)cc1 (stereo not drawn)	-3.1	54.7*	-0.842	1	0.5
